# Data as given in PubChem BioAssay (NCATS).
# Inconclusive results are not listed. Activity calls are given as the source filed them. Unless noted, the call rests on the fitted dose curve; in most records, active means well fitted activation curve with a large enough effect; inconclusive means small, poorly fitted or top-dose-only effect; inactive means flat fitted curve, though single readings scatter.
# Test: Primary redox qHTS assay for identification of artifact compounds. (AID 1845223);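 further: 0% = DMSO and 100% = reference compound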
# Conditions: Amplex Red/HRP redox cycling with DTT, fluorescence; series mostly up to 53.8 µM; redox activity (% of DA3003): at the top concentration
# Outline: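 Redox-cycling detection via DTT (250 uM final) oxidation coupled to Amplex Red (25 uM)/HRP (250 mU/mL) in HBSS. 15 min preincubation plus 30 min after DTT, room temperature. Ex/Em 525/598 nm; 4-parameter Hill fit against DMSO and 10 uM DA3003.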
row,Compound,redox activity (% of DA3003)
1,O=[N+]([O-])c1ccc(-[n+]2nc(-c3ccccc3)nn2-c2ccc(I)cc2)cc1,-6.15% (inactive)
2,COc1ccccc1NC(=O)Nc1ccc2ccccc2c1,-0.209% (inactive)
3,CCC(C)n1cc(C)c2c(C(=O)NCc3c(C)cc(C)[nH]c3=O)cc(-c3ccc(N4CCNCC4)nc3)cc21 (stereo not given),8% (inactive)
4,Cn1c(NC[C@@H](N)Cc2ccccc2)nc(-c2ccncc2)c(-c2ccc3ccccc3c2)c1=O,8.99% (inactive)
5,CC1(C)CC[C@]2(C(=O)OC3OC(CO)C(O)C(O)C3O)CC[C@]3(C)C(=CCC4[C@@]5(C)CC[C@H](OC6OC(C(=O)O)C(O)C(O)C6O)C(CO)(CO)C5CC[C@]43C)[C@@H]2C1 (stereo not given in full),7.5% [at 11.5 µM] (inactive)
6,Nc1ncnc2c1ncn2[C@@H]1O[C@H](CO)C[C@H]1O,-0.604% (inactive)
7,CCOC(=O)c1cnn(-c2ccc(NC(=O)C(Cl)=C(Cl)Cl)cc2)c1C(F)(F)F,-5.03% (inactive)
8,COc1ccc(C(=O)N(CCC(C)C)Cc2nc(C)c(C)n2Cc2ccccc2C)c(OC)c1,-2.63% (inactive)
9,CN(C)C(=O)c1cc2cnc(Nc3ccc(N4CCNCC4)cn3)nc2n1C1CCCC1,-4.78% (inactive)
10,CC(C)(C)c1ccc(-c2nc3ccccc3[nH]2)cc1,-1.98% [at 25.6 µM] (inactive)
11,CCN1CCN(Cc2ccc(-c3cc4c(NC(C)c5ccccc5)ncnc4[nH]3)cc2)CC1 (stereo not given),14.2% (inactive)
12,CN1CCN(C(=O)c2ccc(Nc3nccc(-c4cccs4)n3)cc2Cl)CC1,14.6% (inactive)
13,COc1ccccc1-c1cc(Nc2cccc(CS(N)(=O)=O)c2)ncn1,-6.15% (inactive)
14,COc1cc2ncnc(Oc3cccc(NC(=O)Nc4cc(C(C)(C)C(F)(F)F)on4)c3)c2cc1OC,-10.4% (inactive)
15,O=C(NNc1ccccc1)c1ccncc1,-3.3% (inactive)
16,CN(CCCNC(=O)c1ccc2nc3c(c(Cl)c2c1)CCCC3)Cc1ccccc1,-0.834% (inactive)
17,O=C(NC(NC(=S)Nc1ccc(F)c([N+](=O)[O-])c1)C(Cl)(Cl)Cl)C(c1ccccc1)c1ccccc1 (stereo not given),-1.24% [at 25.6 µM] (inactive)
18,Cc1[nH]c(/C=C2\C(=O)Nc3ccc(F)cc32)c(C)c1C(=O)NC[C@H](O)CN1CCOCC1,13.7% (inactive)

# Test: qHTS drug screen for cell cycle checkpoint inhibitors in PARPi-resistant BRCA-mutant ovarian cancer cell lines. (AID 1963452; calls by dose curve)
# Conditions: PEO1/OlaR viability, CellTiter-Glo luminescence, 96 h; stronger effect = lower value
# Outline: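 PEO1, PEO4 and PEO1/OlaR ovarian cancer cells, 600 per well, exposed 96 h at 37C to a dilution series. Viability read by CellTiter-Glo luminescence, normalized to DMSO and empty wells; activity summarized as Z-AUC.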
row,Compound,Z-AUC
1,COc1cc([C@@H](CC(=O)O)c2ccc(C)c(CN3C[C@@H](C)Oc4ccccc4S3(=O)=O)c2)cc2nnn(C)c12,1.24 (inactive)
2,Cn1c(NC[C@@H](N)Cc2ccccc2)nc(-c2ccncc2)c(-c2ccc3ccccc3c2)c1=O,-0.2 (inactive)
3,Nc1ncnc2c1ncn2[C@@H]1O[C@H](CO)C[C@H]1O,1.48 (inactive)
4,CN(C)C(=O)c1cc2cnc(Nc3ccc(N4CCNCC4)cn3)nc2n1C1CCCC1,0.0269 (inactive)
5,COc1cc2ncnc(Oc3cccc(NC(=O)Nc4cc(C(C)(C)C(F)(F)F)on4)c3)c2cc1OC,0.198 (inactive)
6,O=C(NNc1ccccc1)c1ccncc1,1.21 (inactive)
7,C=CC(=O)Nc1cc(Nc2nccc(-c3cn(C)c4ccccc34)n2)c(OC)cc1N(C)CCN(C)C,-0.422 (inactive)
8,CCN(CCCOc1ccc2c(Nc3cc(CC(=O)Nc4cccc(F)c4)[nH]n3)ncnc2c1)CCOP(=O)(O)O,1.19 (inactive)
9,Cc1[nH]c(/C=C2\C(=O)Nc3ccc(F)cc32)c(C)c1C(=O)NC[C@H](O)CN1CCOCC1,-1.33 (inactive)
10,COc1ccc(CNC(=O)Nc2ncc([N+](=O)[O-])s2)cc1,-1.06 (inactive)

# Same assay, conditions: PEO1/OlaR viability, CellTiter-Glo luminescence, 96 h; measured here: PEO1 parental Z-AUC; stronger effect = lower value
row,Compound,Z-AUC
1,COc1cc([C@@H](CC(=O)O)c2ccc(C)c(CN3C[C@@H](C)Oc4ccccc4S3(=O)=O)c2)cc2nnn(C)c12,0.171
2,Cn1c(NC[C@@H](N)Cc2ccccc2)nc(-c2ccncc2)c(-c2ccc3ccccc3c2)c1=O,0.768
3,Nc1ncnc2c1ncn2[C@@H]1O[C@H](CO)C[C@H]1O,0.932
4,C[C@@H]1COCCN1c1cc(C2(S(C)(=N)=O)CC2)nc(-c2ccnc3[nH]ccc23)n1 (stereo not given in full),-1.94
5,CN(C)C(=O)c1cc2cnc(Nc3ccc(N4CCNCC4)cn3)nc2n1C1CCCC1,0.759
6,COc1cc2ncnc(Oc3cccc(NC(=O)Nc4cc(C(C)(C)C(F)(F)F)on4)c3)c2cc1OC,0.387
7,O=C(NNc1ccccc1)c1ccncc1,0.257
8,C=CC(=O)Nc1cc(Nc2nccc(-c3cn(C)c4ccccc34)n2)c(OC)cc1N(C)CCN(C)C,-0.39
9,CCN(CCCOc1ccc2c(Nc3cc(CC(=O)Nc4cccc(F)c4)[nH]n3)ncnc2c1)CCOP(=O)(O)O,0.684
10,Cc1[nH]c(/C=C2\C(=O)Nc3ccc(F)cc32)c(C)c1C(=O)NC[C@H](O)CN1CCOCC1,0.846
11,COc1ccc(CNC(=O)Nc2ncc([N+](=O)[O-])s2)cc1,-0.517

# Same assay, conditions: PEO1/OlaR viability, CellTiter-Glo luminescence, 96 h; measured here: PEO4 Z-AUC; stronger effect = lower value
row,Compound,Z-AUC
1,COc1cc([C@@H](CC(=O)O)c2ccc(C)c(CN3C[C@@H](C)Oc4ccccc4S3(=O)=O)c2)cc2nnn(C)c12,-0.282
2,Cn1c(NC[C@@H](N)Cc2ccccc2)nc(-c2ccncc2)c(-c2ccc3ccccc3c2)c1=O,0.932
3,Nc1ncnc2c1ncn2[C@@H]1O[C@H](CO)C[C@H]1O,0.673
4,C[C@@H]1COCCN1c1cc(C2(S(C)(=N)=O)CC2)nc(-c2ccnc3[nH]ccc23)n1 (stereo not given in full),-1.89
5,CN(C)C(=O)c1cc2cnc(Nc3ccc(N4CCNCC4)cn3)nc2n1C1CCCC1,0.126
6,COc1cc2ncnc(Oc3cccc(NC(=O)Nc4cc(C(C)(C)C(F)(F)F)on4)c3)c2cc1OC,0.555
7,O=C(NNc1ccccc1)c1ccncc1,0.154
8,C=CC(=O)Nc1cc(Nc2nccc(-c3cn(C)c4ccccc34)n2)c(OC)cc1N(C)CCN(C)C,-1.1
9,CCN(CCCOc1ccc2c(Nc3cc(CC(=O)Nc4cccc(F)c4)[nH]n3)ncnc2c1)CCOP(=O)(O)O,0.183
10,Cc1[nH]c(/C=C2\C(=O)Nc3ccc(F)cc32)c(C)c1C(=O)NC[C@H](O)CN1CCOCC1,0.0211
11,COc1ccc(CNC(=O)Nc2ncc([N+](=O)[O-])s2)cc1,-0.518
